# Screening results: PubChem, several laboratories
# NR5A2 inv ag = LRH-1 (NR5A2) inverse agonists, primary screen, cell-based, luminescence, HEK293T, StAR-luciferase reporter; AID 602396, 2012; Nuclear receptor subfamily 5 group A member 2 (Homo sapiens), O00482; 360,000 compounds, 0.13% hits; LRH-1 transfected, 24 h; inhibition, % at 3.6 µM;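 active means inhibition above the mean inhibition of all tested compounds plus 3 SD, cut at about 73% in these data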
# NCOA1 inh = SRC1 coactivator transcriptional activity inhibitors, primary screen, cell-based, luminescence | Nuclear receptor coactivator 1 (Homo sapiens), Q15788 | HEK293 GAL4-SRC1 luciferase reporter | inhibition, % at 3.6 µM | 360,000 compounds, 0.12% hits | AID 588354, 2011;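 active means inhibition above the campaign mean plus 3 SD, with each screening campaign given its own cutoff, cut at about 60% in these data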
# Gli-Sufu block = Gli-Sufu pathway antagonists, primary screen, luciferase luminescence, Sufu-KO-LIGHT cells, uHTS; Sufu-KO-LIGHT fibroblasts, Gli luciferase reporter luminescence; inhibition, % at 5 µM; 340,000 compounds, 0.74% hits;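 active means inhibition above about 55%, limit read from the data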
# SRC2 inh = inhibition of GAL4-SRC2 driven luciferase reporter, primary screen, SRC2 inhibitor project, cell-based, luminescence; inhibition, % at 9 µM; Nuclear receptor coactivator 2 (Homo sapiens), Q15596; HEK293 GAL4-SRC2 luciferase reporter; 370,000 compounds, 0.17% hits; AID 651957, 2012;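 active means inhibition above the mean inhibition of all tested compounds plus 3 SD, set per campaign, cut at about 52% in these data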
# SRC3 inh = SRC3 coactivator transcriptional activity inhibitors, primary screen, cell-based, luminescence; HEK293 GAL4-SRC3 luciferase reporter; Nuclear receptor coactivator 3 (Homo sapiens), Q9Y6Q9; inhibition, % at 3.6 µM; 360,000 compounds, 0.17% hits;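 active means inhibition above a per-campaign cutoff, the mean of all compounds plus 3 SD, cut at about 60% in these data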;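 further: higher means less SRC3-driven luciferase light from the GAL4 reporter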
# Shn3 3UTR inh = reduction of Shn3 3'UTR firefly luciferase signal, primary screen, Schnurri-3 inhibitor project, cell-based, Clone20 osteoblasts, set 2 | 360,000 compounds, 0.52% hits | inhibition, % at 12.5 µM | Clone20 osteoblast Shn3 3'UTR firefly luciferase, 24 h;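 active means mean inhibition of at least 75% with every replicate also reaching 75%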
# Gli antag conf = Gli-SUFU pathway antagonists, confirmation, single concentration, luciferase luminescence, Sufu-KO-LIGHT cells | shares compounds with Gli-Sufu block | Gli luciferase reporter | inhibition, % at 5 µM | 2,500 compounds, 40% hits | AID 602428, 2012;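 active means mean inhibition at 5 µM reaching about 45%, limit read from the data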
# SufuKO cytotox = cytotoxicity in Sufu-KO-LIGHT cells, confirmation, cytotoxicity control for Gli-SUFU antagonist project, cell-based, ATP luminescence, single concentration; shares compounds with Gli-Sufu block; cytotoxicity, % at 5 µM; 2,500 compounds, 32% hits; AID 651994, 2013;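 active means mean cytotoxicity at 5 µM above about 25%, limit read from the data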;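 further: cells exposed to compound overnight for roughly 16 to 18 hours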
# Wnt3a counter = Wnt3a reporter signal inhibition, confirmation, counter-screen for Gli-SUFU antagonist project, Wnt-LIGHT cells, luminescence, single concentration; inhibition, % at 6.25 µM; 2,500 compounds, 20% hits; AID 651995, 2013; shares compounds with Gli-Sufu block; Wnt3a-driven luciferase reporter;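 active means mean inhibition above about 25%, limit read from the data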
# Hits are given with their value; - = inactive; . = no result shown. Sampled rows, rich in hits. Any-hit rate of the full collection: about 1.1%.
SMILES,NR5A2 inv ag,NCOA1 inh,Gli-Sufu block,SRC2 inh,SRC3 inh,Shn3 3UTR inh,Gli antag conf,SufuKO cytotox,Wnt3a counter
Cc1nc2ncccn2c1-c1csc(Nc2ccc(N(C)C)cc2)n1,-,-,62,-,-,-,57,45,-
COc1ccccc1Nc1nc(-c2c(C)nc3ncccn23)cs1,-,-,55,-,-,-,68,59,28
C=C1C(=O)[C@]23C[C@H]1CCC2[C@]1(C)C(=O)CC[C@@](C)(C(=O)O)C1C[C@@H]3O (stereo partly specified),-,-,.,-,-,-,.,.,.
CN(C(=O)CCn1nnc(-c2cccs2)n1)C1CCCCC1,.,.,.,-,.,.,.,.,.
CN(Cc1nc2ccccc2c(=O)[nH]1)Cc1nc2ccsc2c(=O)[nH]1,-,-,62.5,-,-,-,-,-,39.1
COc1ccc(NS(=O)(=O)c2ccc(-c3cnc(C4CC4)o3)cc2)cc1OC,-,-,72,-,-,-,71,59,29
COC(=O)CCCn1cc(CN2CC=CS2(=O)=O)nn1,.,.,.,-,.,.,.,.,.
CC(=O)Nc1ccc(C(=O)NC2CCCC2)cc1,-,-,-,-,-,-,.,.,.
CCOc1ccc(NC(=S)NNc2ccnc3cc(Cl)ccc23)cc1,-,-,55.7,-,-,-,65.5,-,-
O=C(O)COc1ccccc1/C=N/NC(=O)c1cc(-c2ccc(Cl)cc2)nc2ccccc12,-,-,-,-,-,-,.,.,.
COCC1CN(CCc2ccc(F)cc2)S(=O)(=O)c2c(OCCN3C(=O)[C@@H]4[C@H](C3=O)[C@@H]3C=C[C@H]4C3)cccc2O1 (stereo partly specified),.,.,.,-,.,.,.,.,.
COc1ccc(N2CCN(C(=O)c3ccc(Cn4nc(C)c([N+](=O)[O-])c4C)o3)CC2)cc1,-,-,90.3,-,-,-,-,26.9,-
Cc1cc(-n2c(C)cc(C(=O)COc3cccnc3[N+](=O)[O-])c2C)no1,-,-,-,-,-,-,.,.,.
CCC(=O)c1ccc(OCC(O)Cn2c(C)nc3ccccc32)cc1 (stereo unspecified),-,-,-,-,-,-,52,-,-
O=S(=O)(NCc1ccncc1)c1ccc(F)c(F)c1,-,-,.,-,-,-,.,.,.
O=C1OCCC1Sc1nnc(-c2ccc(Cl)cc2Cl)o1 (stereo unspecified),-,-,-,-,-,-,66.7,-,78.2
Cc1cc(C)cc(NC(=S)NC(=O)Cc2ccccc2)c1,-,-,60,-,-,-,-,-,-
CC(C)C[C@@H]1COc2cc(F)ccc2S(=O)(=O)N1C,.,.,.,-,.,.,.,.,.
Cc1ccc(CNC(=O)C2CCCN(S(=O)(=O)c3c(C)noc3C)C2)cc1 (stereo unspecified),-,-,-,-,-,-,.,.,.
O=S(=O)(c1ccc2c(c1)OCCO2)N1CCN(c2ncnc3sccc23)CC1,-,-,64,-,-,89,61,48,-
CC1CCCC=CC2CC(OC(=O)CN(C)C)CC2C(O)C=CC(=O)O1 (stereo unspecified),-,-,60,-,-,-,86,38,88
CC1(c2nnnn2Cc2ccccc2)CCCCC(=O)N1Cc1cccs1 (stereo unspecified),.,.,.,-,.,.,.,.,.
Cc1ccc(CSc2nnc(-c3n[nH]c4c3CCC4)n2N)cc1,.,.,.,-,.,.,.,.,.
